Source: PubChem BioAssay AID1159580 (chemical genetic matrix, 2015)
Out of some 5,500 compounds screened, about 2,000 (36%) were called active. Roughly 18% stayed inconclusive and do not appear here. Cut-off read from the data, not from the text of the source: active = normalized growth mostly below about 0.91 (no sharp cut-off); inconclusive = no clear call, values can overlap the other calls; inactive = mostly above about 0.92. The list shows a part of the results.

Test: chemical genetic growth profiling, strain panel (AID 1159580);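 note: tested at 20 µM; growth read once vehicle control cultures reached saturation at 30 °C; 1 = growth at the plate median or of vehicle wells; lower values mean less growth of the strain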
Conditions: growth OD

Measured: normalized growth

O=C1CC2OCC=C3CN4CC[C@]56c7ccccc7N1C5[C@H]2[C@H]3CC46 (some centres not stated)
inactive: S. cerevisiae deletion strains, locus YJR075W, strain HOC1, stronger effect = lower value 1.01 | S. cerevisiae deletion strains, locus YKL009W, strain mrt4, stronger effect = lower value 1 | S. cerevisiae deletion strains, locus YKL068W, stronger effect = lower value 1 | S. cerevisiae deletion strains, locus YKL085W, strain MDH1 (second series), stronger effect = lower value 1 | S. cerevisiae deletion strains, locus YKL085W, strain MDH1, stronger effect = lower value 1 | S. cerevisiae deletion strains, locus YKL160W, strain elf1, stronger effect = lower value 1.03 | S. cerevisiae deletion strains, locus YKL190W, strain CNB1, stronger effect = lower value 1.01 | S. cerevisiae deletion strains, locus YKR001C, strain vps1, stronger effect = lower value 0.996 | S. cerevisiae deletion strains, locus YKR026C, strain gcn3, stronger effect = lower value 1.04 | S. cerevisiae deletion strains, locus YKR091W, strain srl3, stronger effect = lower value 1.01 | S. cerevisiae deletion strains, locus YLL001W, strain dnm1, stronger effect = lower value 1.03 | S. cerevisiae deletion strains, locus YLL026W, stronger effect = lower value 1.01 | S. cerevisiae deletion strains, locus YLL041C, strain sdh2, stronger effect = lower value 1.02 | S. cerevisiae deletion strains, locus YLR027C, strain aat2, stronger effect = lower value 1.03 | S. cerevisiae deletion strains, locus YLR039C, strain RIC1, stronger effect = lower value 1.03 | S. cerevisiae deletion strains, locus YLR058C, strain SHM2, stronger effect = lower value 1.02 | S. cerevisiae deletion strains, locus YLR102C, strain apc9, stronger effect = lower value 1 | S. cerevisiae deletion strains, locus YLR113W, strain HOG1, stronger effect = lower value 0.938 | S. cerevisiae deletion strains, locus YLR221C, strain rsa3, stronger effect = lower value 1.02 | S. cerevisiae deletion strains, locus YLR258W, strain gsy2, stronger effect = lower value 1.03 | S. cerevisiae deletion strains, locus YLR262C, strain YPT6 (second series), stronger effect = lower value 1.05 | S. cerevisiae deletion strains, locus YLR262C, strain YPT6, stronger effect = lower value 1.1 | S. cerevisiae deletion strains, locus YLR268W, strain sec22, stronger effect = lower value 0.994 | S. cerevisiae deletion strains, locus YLR320W, strain mms22, stronger effect = lower value 1.03 | S. cerevisiae deletion strains, locus YLR330W, strain CHS5, stronger effect = lower value 1.01 | S. cerevisiae deletion strains, locus YLR342W, strain FKS1 (second series), stronger effect = lower value 0.999 | S. cerevisiae deletion strains, locus YLR342W, strain FKS1, stronger effect = lower value 1.01 | S. cerevisiae deletion strains, locus YLR357W, strain rsc2, stronger effect = lower value 1.03 | S. cerevisiae deletion strains, locus YLR370C, strain arc18, stronger effect = lower value 1.03 | S. cerevisiae deletion strains, locus YLR371W, strain rom2, stronger effect = lower value 0.993 | S. cerevisiae deletion strains, locus YLR384C, strain iki3, stronger effect = lower value 1.03 | S. cerevisiae deletion strains, locus YLR418C, strain cdc73, stronger effect = lower value 0.961 | S. cerevisiae deletion strains, locus YML016C, strain PPZ1, stronger effect = lower value 1.01 | S. cerevisiae deletion strains, locus YML032C, strain rad52, stronger effect = lower value 0.995 | S. cerevisiae deletion strains, locus YML120C, strain ndi1, stronger effect = lower value 1.02 | S. cerevisiae deletion strains, locus YML124C, strain tub3, stronger effect = lower value 0.999 | S. cerevisiae deletion strains, locus YMR058W, strain fet3, stronger effect = lower value 1.02 | S. cerevisiae deletion strains, locus YMR078C, strain ctf18, stronger effect = lower value 0.998 | S. cerevisiae deletion strains, locus YMR125W, strain sto1, stronger effect = lower value 1.02 | S. cerevisiae deletion strains, locus YMR129W, stronger effect = lower value 1.03 | S. cerevisiae deletion strains, locus YMR205C, strain PFK2, stronger effect = lower value 1.05 | S. cerevisiae deletion strains, locus YMR223W, strain ubp8, stronger effect = lower value 0.989 | S. cerevisiae deletion strains, locus YMR231W, strain pep5, stronger effect = lower value 1.03 | S. cerevisiae deletion strains, locus YMR263W, strain SAP30, stronger effect = lower value 1.01 | S. cerevisiae deletion strains, locus YMR307W, strain GAS1, stronger effect = lower value 0.979 | S. cerevisiae deletion strains, locus YNL067W, strain RPL9B, stronger effect = lower value 1.01 | S. cerevisiae deletion strains, locus YNL071W, strain lat1, stronger effect = lower value 1.01 | S. cerevisiae deletion strains, locus YNL128W, strain TEP1, stronger effect = lower value 1.01 | S. cerevisiae deletion strains, locus YNL153C, strain GIM3, stronger effect = lower value 1.02 | S. cerevisiae deletion strains, locus YNL183C, strain NPR1, stronger effect = lower value 0.933 | S. cerevisiae deletion strains, locus YNL209W, strain ssb2, stronger effect = lower value 1.02 | S. cerevisiae deletion strains, locus YNL233W, strain BNI4, stronger effect = lower value 1.01 | S. cerevisiae deletion strains, locus YNL248C, strain rpa49, stronger effect = lower value 1.04 | S. cerevisiae deletion strains, locus YNL250W, strain rad50, stronger effect = lower value 1 | S. cerevisiae deletion strains, locus YNL271C, strain bni1, stronger effect = lower value 0.997 | S. cerevisiae deletion strains, locus YNL298W, strain CLA4, stronger effect = lower value 0.993 | S. cerevisiae deletion strains, locus YNL307C, strain MCK1, stronger effect = lower value 0.994 | S. cerevisiae deletion strains, locus YNL322C, strain KRE1 (second series), stronger effect = lower value 1.03 | S. cerevisiae deletion strains, locus YNL322C, strain KRE1, stronger effect = lower value 1.01 | S. cerevisiae deletion strains, locus YNR049C, strain mso1, stronger effect = lower value 1.01 | S. cerevisiae deletion strains, locus YNR052C, strain pop2, stronger effect = lower value 0.997 | S. cerevisiae deletion strains, locus YOL006C, strain TOP1, stronger effect = lower value 1.03 | S. cerevisiae deletion strains, locus YOL012C, strain htz1 1.63 | S. cerevisiae deletion strains, locus YOL147C, strain pex11, stronger effect = lower value 0.995 | S. cerevisiae deletion strains, locus YOR001W, strain rrp6, stronger effect = lower value 1.04 | S. cerevisiae deletion strains, locus YOR061W, strain CKA2, stronger effect = lower value 1.01 | S. cerevisiae deletion strains, locus YOR069W, strain VPS5, stronger effect = lower value 1.01 | S. cerevisiae deletion strains, locus YOR070C, strain gyp1, stronger effect = lower value 1.01 | S. cerevisiae deletion strains, locus YOR080W, strain dia2, stronger effect = lower value 1.04 | S. cerevisiae deletion strains, locus YOR083W, strain WHI5, stronger effect = lower value 1.02 | S. cerevisiae deletion strains, locus YOR106W, strain vam3, stronger effect = lower value 1.04 | S. cerevisiae deletion strains, locus YOR136W, strain idh2, stronger effect = lower value 0.985 | S. cerevisiae deletion strains, locus YOR144C, strain elg1, stronger effect = lower value 1 | S. cerevisiae deletion strains, locus YOR184W, strain ser1, stronger effect = lower value 0.979 | S. cerevisiae deletion strains, locus YOR231W, strain MKK1, stronger effect = lower value 0.955 | S. cerevisiae deletion strains, locus YOR265W, strain rbl2, stronger effect = lower value 1.03 | S. cerevisiae deletion strains, locus YOR270C, strain vph1, stronger effect = lower value 1.05 | S. cerevisiae deletion strains, locus YOR290C, strain snf2, stronger effect = lower value 1.02 | S. cerevisiae deletion strains, locus YOR316C, strain cot1, stronger effect = lower value 1 | S. cerevisiae deletion strains, locus YPL051W, strain arl3, stronger effect = lower value 1.03 | S. cerevisiae deletion strains, locus YPL055C, strain LGE1, stronger effect = lower value 1.03 | S. cerevisiae deletion strains, locus YPL078C, strain atp4, stronger effect = lower value 1.02 | S. cerevisiae deletion strains, locus YPL106C, strain sse1, stronger effect = lower value 1.03 | S. cerevisiae deletion strains, locus YPL240C, strain hsp82, stronger effect = lower value 1.03 | S. cerevisiae deletion strains, locus YPL241C, strain CIN2, stronger effect = lower value 0.978 | S. cerevisiae deletion strains, locus YPL256C, strain CLN2, stronger effect = lower value 0.951 | S. cerevisiae deletion strains, locus YPR119W, strain clb2, stronger effect = lower value 0.995 | S. cerevisiae deletion strains, locus YPR141C, strain kar3, stronger effect = lower value 1 | S. cerevisiae deletion strains, locus YPR163C, strain tif3, stronger effect = lower value 0.996 | S. cerevisiae deletion strains, locus YPR167C, strain met16, stronger effect = lower value 1.01 | S. cerevisiae deletion strains, strain wtn01, stronger effect = lower value 0.993 | S. cerevisiae strains, strain wild type, stronger effect = lower value 1.01
